“And” between values parts separate entries of the source, which are not always exact repeats. Identical values can stand only once. About 79,000 compounds went through this panel and 15% of them were active in at least one assay; those are over-represented in the sample as a whole. Unmarked numbers belong to inactive results. The source made the active and inactive calls. No stated cut-off is given here; in the data, active means growth inhibition above about 70%; inactive means the rest.
Tests used:
[1] = NCI Yeast Anticancer Drug Screen. Data for the rad50 strain (AID 155);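 further: 0% = growth of vehicle-only cultures of the same strain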; conditions: S. cerevisiae rad50 strain growth inhibition; at 50.0 µM; hits give high values
Method in brief: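 Readout: growth inhibition relative to vehicle-treated cultures. Compound exposure was carried out in a genetically defined yeast strain deficient in DNA damage repair.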

[2] = NCI Yeast Anticancer Drug Screen. Data for the mec2-1 strain (AID 157); conditions: S. cerevisiae mec2-1 strain, at 50.0 µM, hits give high values
Method in brief: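 Using mec2-1 yeast: add compound, measure growth, express inhibition versus vehicle-treated cultures.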

[3] = NCI Yeast Anticancer Drug Screen. Data for the sgs1 mgt1 strain (AID 161);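 further: 0% = growth of cultures given vehicle only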; conditions: S. cerevisiae sgs1 mgt1 strain, at 50.0 µM, hits give high values
Method in brief: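 Growth of a repair-deficient yeast mutant was monitored after compound treatment and expressed as inhibition relative to vehicle-treated cultures.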

[4] = NCI Yeast Anticancer Drug Screen. Data for the cln2 rad14 strain (AID 165);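 further: 0% = growth equal to vehicle treated cultures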; conditions: S. cerevisiae cln2 rad14 strain, at 50.0 µM, hits give high values
Method in brief: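 Yeast strain cln2 rad14, bearing defects in cell cycle control and DNA repair, serves as the test system; values reflect growth inhibition compared with vehicle.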

[5] = NCI Yeast Anticancer Drug Screen. Data for the bub3 strain (AID 167); conditions: S. cerevisiae bub3 mutant strain, at 50.0 µM, hits give high values
Method in brief: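 Readout: yeast growth inhibition, expressed relative to vehicle-only wells. The test organism is a mutant strain from a panel with lesions in DNA repair or checkpoint genes.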

[6] = NCI Yeast Anticancer Drug Screen. Data for the mlh1 rad18 strain (AID 175); conditions: S. cerevisiae mlh1 rad18 strain growth inhibition; at 50.0 µM; hits give high values
Method in brief: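 Steps: expose repair-defective yeast to compound; measure growth; express inhibition against vehicle-treated controls.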

SMILES	growth inhibition [1]	growth inhibition [2]	growth inhibition [3]	growth inhibition [4]	growth inhibition [5]	growth inhibition [6]
COC1=N[C@]2(O)C[C@]3(C)[C@@H](O)CC[C@H]3[C@@H]3CCC4=CC(=O)CC[C@]4(C)[C@]32S1	7.4%	10.6%	2.3%	-22.7%	33.8%	3.2%
CC1(C)SC2C(NC(=O)Cc3ccccc3)C(=O)N2C1C(=O)O (centres undefined)	1.45%	-16.6%	-22.4%	-97.3%	-36.1%	-9.6%
CCC1(C(C)c2ccccc2)C(=O)NC(=O)NC1=O (centres undefined)	0%	6.1%	1.8%	46.1%	16.6%	-3.55%
C/C(=N\N1CN(C(C)C(=O)O)P(N(CCO)CCO)N=C1N)c1cccs1 (centres undefined)	-5.45%	-11.2%	5.85%	-18.6%	7.95%	-8.4%
CCOC(=O)C(Br)C(C)C (centres undefined)	24.1%	12%	16.1%	24.6%	7.6%	10.5%
[Cl][Co][Cl].[NH-]CC[NH-].[NH-]CC[NH-]	19.2% and -9.85%	9.3% and 29.6%	25.2% and -4.55%	-9.95% and 9.2%	36.7% and 2.4%	37% and -23.4%
OC(Br)C1C(c2ccccc2)N1C1CCCCC1 (centres undefined)	-2%	18.4%	-3.35%	-11.2%	0.15%	7.4%
CC(C)CCC(=O)OC1CCC2(C)C(=CCC3C4CCC(=O)C4(C)CCC32)C1 (centres undefined)	3.35%	12.1%	5.35%	-18.7%	-1.9%	13.2%
O=CC(O)C(O)C(O)C(O)COP(=O)(O)Cc1ccccc1 (centres undefined)	-44.9% and 4.75%	-12.2% and -25.2%	-62% and -32.6%	-25.3% and 28.1%	-10.2% and -9.4%	-48% and 7.55%
NNC(=O)c1ccc(N)cc1	-12.1%	-9.75%	-8.3%	6.05%	4.75%	7.1%
Nc1ccc([N+](=O)[O-])cc1[N+](=O)[O-]	-24.9%	5.4%	-21.2%	-8.8%	0.6%	11%
CCCCSP(=S)(SCCCC)SCCCC	36.6%	15.1%	38.5%	-20.2%	10.1%	42%
O=C(Nc1cccc(Cl)c1)OCC(Cl)(Cl)Cl	99.6% (active)	99.8% (active)	99.4% (active)	99.8% (active)	99.3% (active)	99.7% (active)
COc1cc(C(c2c(O)c3ccccc3oc2=O)c2c(O)c3ccccc3oc2=O)cc(OC)c1OC	-2.1%	-8.15%	-10.2%	0.9%	-11.7%	-2.85%
NC(=O)C(CCN1CCCCC1)(c1ccccc1)c1ccccc1	-9.6%	-14.9%	5.65%	-35.4%	-8.8%	-8.25%
c1ccc([C@H]2N[C@@H]2c2ccccn2)cc1	22.6%	32.5%	32.5%	-4.35%	19.5%	13.2%
Nc1cccc2scnc12 (tested in a mixture with another compound)	-13.9%	3.8%	29.7%	-7.85%	-10.3%	19.1%
S=C(Nc1ccccc1)Nc1ccc(N(CCCl)CCCl)cc1	17.6%	0%	12.6%	-40.8%	10.1%	21.7%
O=c1c2cc(Br)cc(Br)c2[nH]c(=S)n1-c1ccccc1	-2.45%	31.4%	21.5%	21.4%	27.6%	19.8%
O=NN(CS(=O)(=O)O)c1ccccc1	-5.9%	-3.05%	-1.6%	-29.2%	6.4%	0.4%

SMILES	growth inhibition [1]	growth inhibition [2]	growth inhibition [3]	growth inhibition [4]	growth inhibition [5]	growth inhibition [6]
CN1CCN(c2nc(N)c(Br)c(Cl)n2)CC1	-2.85%	3.65%	-14.8%	-1.85%	2.95%	-10.2%
CCCCC(CC)C(=O)NC(N)=O (centres undefined)	6.7%	-20.1%	-5.35%	-22.4%	-12.2%	4.1%
CC(=O)Nc1ccc(C(=O)O)cc1 (tested in a mixture with another compound)	-25.9%	-43.6%	-17.4%	3.65%	-46.2%	-7.75%
C1=C[N-]c2c3c(ccc2=C1)=CC=C[N-]3.C1=C[N-]c2c3c(ccc2=C1)=CC=C[N-]3.[Cl][Ru][Cl]	70.3% (active)	28.3%	49%	44.4%	61%	33.8%
CC1(C)OP(=O)(O)C=C1[Se]c1ccccc1	19.2%	11.2%	24.4%	4.95%	-3.2%	26.6%
Cc1cccc(C)c1N	10.3%	2.4%	-9.65%	-36.5%	1.7%	16.8%
NC(=NCCCC(NCc1ccccc1)C(=O)O)N[N+](=O)[O-] (centres undefined)	16.3%	17.6%	16.6%	16.9%	6.85%	16.1%
O=[N+]([O-])c1ccc(C#Cc2ccc(N(CCCl)CCCl)cc2)cc1	1.95%	-8.85%	7.5%	-65.5%	9.2%	-3.95%
c1ccc(C(NC2=NCCO2)c2ccccc2)cc1	-19%	-33%	-60.8%	-21.5%	-17.2%	-45.8%
CCNC(=S)S	-7.35%	-8.4%	-13.1%	-0.6%	-2.25%	-3.75%
O=C(O)C(O)C(O)C(O)C(O)C(O)C(O)CO (centres undefined)	-18.1%	-6.95%	-33.4%	-73.5%	3%	2.95%
O=[P+](O)O[P+](=O)O.O=[P+](O)O[P+](=O)O.O=[P+](O)O[P+](=O)O.O=[P+](O)O[P+](=O)O.[Cl][Pt].[Cl][Pt]	-2.05%	27.8%	26.2%	-32.5%	18.1%	12.9%
NNC(=O)c1cc([N+](=O)[O-])c(O)c([N+](=O)[O-])c1	-9.85%	-14.8%	8.35%	7.4%	11.8%	-5.55%
CC[C@@]1(O)C(=O)OCc2c1cc1n(c2=O)Cc2c-1nc1ccccc1c2Cl	94.9% (active)	92% (active)	63.8%	81.8% (active)	-6.7%	46.3%
NC(CNC(=O)CBr)C(=O)O (centres undefined)	6.9%	18.1%	-3.25%	8.9%	-4.1%	-35.2%
Cc1[nH]cc2c1C(c1ccccc1F)=NCC(=O)N2	19.7%	-3.5%	17.4%	-13.7%	8.4%	0.1%
CC1(C)CC(OP(=O)(Cl)OC2CC(C)(C)N(O)C(C)(C)C2)CC(C)(C)N1O	1.8%	-0.75%	7.85%	-7.35%	1.1%	-7.65%
NC(=O)/C=C/C(=O)O	19%	9.75%	10.5%	-8.25%	11%	14%
N#CS.[Cr+3].[NH-]CC[NH-].[NH-]CC[NH-].[NH-]CC[NH-]	14.8%	-0.5%	10.2%	12.8%	-2.75%	5.05%

Reference: PubChem BioAssay (NCI)
